Screening data as filed in PubChem BioAssay.
Abeta rescue: restores growth of yeast expressing A-beta42 peptide; yeast expressing A-beta42, growth rescue, OD600, 48 h; response scale: 0% DMSO, 100% iron-clioquinol control; Potency, µM (doses to about 46.1 µM), actives largely listed as activators; 410,000 compounds, 0.063% hits; AID 1347071; further: nearly all actives have a fitted effect of over 55% in size
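Yeast growth medium received pinned compounds, then yeast cells expressing toxic A-beta were added; plates incubated at 30 C for 48 hr. Growth read as absorbance at 600 nm, normalized to DMSO and equimolar FeCl3 plus clioquinol controls.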
FUS yeast rescue: FUS proteinopathy suppression in yeast | 390,000 compounds, 0.24% hits | S. cerevisiae FUS-expressing, growth rescue, OD600, 24 h | AID 1347120 | Potency, µM (series often up to 76.6 µM), usual class: activators;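 further: plate controls were DMSO vehicle for no effect and reference control for full effect; nearly all actives have a fitted effect of over 55% in size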
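Absorbance at 600 nm, taken 24hr after compound addition, measured rescue of FUS-yeast growth at 30C. Induction used 2% galactose with seeding at OD 0.005. Controls: CP55940 from 92uM final, DMSO only.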
aSyn yeast inh: rescues yeast growth from alpha-synuclein toxicity; Potency, µM (top dose mostly 46.1 µM), for the others: at the highest dose growth rescue (activation), actives largely listed as activators; 370,000 compounds, 0.14% hits; Yeast expressing alpha-synuclein, growth rescue, BacTiter-Glo, 24 h; further: % of control where 0% means no effect; nearly all actives have a fitted effect of over 65% in size
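Screening used galactose-induced yeast with toxic alpha-synuclein levels, exposed to compound for 24 hr at 30 deg C. Cell growth, read with BacTiter-Glo luminescence, gave the measured signal.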
Mito fusion yeast: blocks mitochondrial division or promotes mitochondrial fusion; Potency, µM (doses to about 46.1 µM), inactives show at the highest dose growth rescue (activation), actives largely listed as activators; S. cerevisiae fusion-defective mutant growth rescue, CellTiterGlo 48 h; AID 485298; 320,000 compounds, 0.23% hits; further: % of control where 0% means no effect; nearly all actives have a fitted effect of over 45% in size
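Yeast fusion mutant, YPEG (non-fermentable carbon), compound, 48 h at 37C non-permissive; CellTiterGlo added, 10 min RT, luminescence read. Rescued growth = division inhibition.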
TDP43 rescue: rescues yeast growth from TDP-43 toxicity; 410,000 compounds, 1.8% hits; Potency, µM (titrated, usually from 46.1 µM), for the others: top-dose growth rescue (activation), actives largely listed as activators; AID 652104; TDP-43 expressing yeast growth rescue, BacTiter-Glo, 24 h; further: % of control where 0% means no effect; nearly all actives have a fitted effect of over 50% in size
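Yeast cells expressing TDP-43 under galactose induction are exposed to compounds for 24 hr at 30 deg C. BacTiter-Glo luminescence measures growth, so protective compounds score as activators.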
* = called active by the depositor; i = inactive; ? = inconclusive; nt = no result shown; ! = not confirmed by another sample; [ ] = another dose, or the depositor's remark. This is a sample that favours compounds with a hit; in the whole collection about 2.2% have one here. The call rests on the fitted dose curve; in most records, active means well fitted curve in the direction sought with a large enough effect; inconclusive means small, poorly fitted or top-dose-only effect, or another doubt; inactive means no such curve, though single readings can be large; an effect the other way counts as inactive or inconclusive. Potency means the concentration at half of the fitted maximal effect.

SMILES	Abeta rescue	FUS yeast rescue	aSyn yeast inh	Mito fusion yeast	TDP43 rescue
Cc1ccc([C@@H]2CC=C(C(=O)O)[C@H](c3ccc(Br)cc3)N2S(=O)(=O)c2ccc(C)cc2)cc1	i	i	-0.5%	nt	?
COc1ccc(N2C(=O)CC(Sc3nnc(-c4ccccc4)o3)C2=O)cc1 (stereo not drawn)	i	i	nt	0.4%	11.2µM*
Cc1ccc(CNC(=O)CN2C(=O)CSc3c2c(C)nn3-c2ccccc2)cc1	i	i	nt	nt	29.5%
CCOc1ccc(S(=O)(=O)N2CCC(N3CCN(Cc4ccc(F)cc4)C(=O)C3=O)CC2)cc1	i	i	nt	nt	23.2%
c1ccc(CCSc2ncnc3nc[nH]c23)cc1	i	i	-16.2%	17.8µM*	?
Cc1cc(C(=O)CSc2ncnc3ccccc23)c(C)n1C1CC1	i	nt	6.5%	1.2%	15.3%
COc1ccccc1NC(=O)COc1ccc(-c2nn(C)c(=O)c3ccccc23)cc1	i	i	0.0%	16.5%	22.4µM*!
COc1cccc(CNC(=O)Cn2c(=O)cc(C)c3c(C)nn(C)c32)c1OC	i	i	nt	nt	11.3%
Cc1cc2c([nH]c3ccccc32)c(C)n1	i	i	3.3%	-1.5%	0.2%
CCc1ccc(CN2CCc3nc(Nc4ccccc4)ncc3C2)cc1	i	i	nt	nt	4.0%
COc1cc(C(=O)O)cc(OC)c1OCc1cc(C(=O)O)oc1C	i	i	-4.4%	-2.0%	-1.6%
Cn1c2ccccc2c2cc(C(=O)N3CCOCC3)sc21	i	i	2.8%	0.3%	14.1µM*
COC(=O)C1=C(C)NC(C)=C(C(=O)OCC(C)C)C1c1ccccc1[N+](=O)[O-] (stereo not drawn)	i	i	-3.9%	nt	35.5µM*
S=C(NCCc1ccc(Cl)cc1)NC1CCCCC1	?	i	-6.7%	-0.3%	0.0%
CNc1ncc(C(=O)c2ccc(Cl)cc2)s1	i	i	-2.9%	4.0%	10µM*
COc1ccc2[nH]c3c(c2c1)CCN1C(=O)C(CC(=O)NCCC2=CCCCC2)C[C@H](C(=O)N(C(C)C)C(C)C)[C@@]31C (stereo partly drawn)	i	?	-5.3%	nt	?
C/C(=N/NC(=O)c1ccoc1C)c1cccs1	nt	i	nt	nt	nt
Cc1cc(C)n(C(C)CC(=O)NCc2ccc(N(C)C)cc2)n1 (stereo not drawn)	i	i	nt	nt	-2.3%
CCOC(=O)CSc1nc2sc3c(c2c(=O)n1CC)CCCC3	i	i	nt	nt	5.3%
Cc1cccc(Cn2cnc3c(oc4ccccc43)c2=O)c1	i	i	nt	nt	9.2%[9.22 µM]
O=C(CSc1c2c(nc3ccc(Cl)cc13)CCCC2)N1CCCCC1	i	i	nt	nt	15.8µM*
CC(Sc1ccccn1)C(=O)NC1CCCC1 (stereo not drawn)	i	i	-1.2%[1.84 µM]	-7.4%	25.4%
CCc1ccccc1N(C)C(=O)c1cn(-c2cccc(OC)c2)c(=O)c2ccccc12	i	i	nt	nt	20µM*
CCOC(=O)c1c(NC(=S)Nc2cccnc2)sc(C)c1C	i	i	6.1%	-4.2%	12.6µM*
Cc1ccc(CN=c2c([N+](=O)[O-])nn(-c3cccc(C)c3)n2O)cc1	i	i	3.1%	0.4%	15.8µM*
SMILES	Abeta rescue	FUS yeast rescue	aSyn yeast inh	Mito fusion yeast	TDP43 rescue
O=C1NC(c2cccc(Cl)c2)Oc2ccccc21 (stereo not drawn)	i	i	0.0%	2.3%	?
O=C(c1ccccc1)N1c2ncnn2C2(CCCCC2)[C@@H]2CCCC[C@@H]21	i	i	nt	nt	35.5µM*
COc1cc(C(O)c2nc(-c3cc(F)cc(F)c3)cs2)ccc1F (stereo not drawn)	?	i	?	nt	35.5µM*
O=C(CSc1ccccc1)NCCc1ccc(F)cc1	i	i	-3.0%	2.9%	-2.3%
O=C(NCc1cccc(Cl)c1)c1cc2c(s1)-c1ccccc1SC2	i	i	nt	nt	28.5%
COC(=O)c1sccc1NC(=O)Nc1ccccc1Cl	i	i	-10.2%	1.1%	11.2µM*
CC(C)c1cnc2c(c1SCC(=O)Nc1cccc([N+](=O)[O-])c1)c(=O)n(C)c(=O)n2C	i	i	nt	nt	11.2µM*
Cc1c(C)n(C)c2ccc(C(=O)N3CCN(c4ccccn4)CC3)cc12	i	i	5.3%	8.9%	16.9%
O=C(N/N=C/c1ccc([N+](=O)[O-])cc1)c1cccs1	i	i	-1.6%	0.5%	3.6%
COc1cccc(CC2CC(=O)N(CCc3ccc4c(c3)OCO4)C2=O)c1 (stereo not drawn)	i	i	3.8%	-4.2%	20µM*
C=CCN1C(=O)[C@@H](CC(=O)NCCCCc2ccccc2)[C@]2(C(=O)OC)CCCCC=C12	nt	i	nt	nt	nt
O=C(Nc1ccc(Cl)c(C(F)(F)F)c1)C(=O)N1CCCCC1	i	nt	9.7%	-1.1%	17.8µM*
Cc1ccc(CNC(=O)CO/N=C/c2ccc3c(c2)OCO3)cc1	i	i	6.1%	5.2%	20µM*
COc1ccc(C(=O)NC2CCCc3ccccc32)cc1Br (stereo not drawn)	i	i	3.3%	24.2%	14.1µM*
CNC(=S)N1N=C(c2cccs2)CC1c1ccc(F)cc1 (stereo not drawn)	i	i	10.2%	-39.5%	10µM*
CC(=O)c1cnc2nc(SCc3ccc(Cl)cc3)nn2c1C	i	i	12.1%	-2.1%	14.1µM*
COc1ccc2c(c1)c1c(c(=O)n(Cc3ccccc3)c(=O)n1Cc1cccc(Cl)c1)n2C	i	i	nt	nt	9.9%
CCN(CC(=O)Nc1c(F)cccc1F)C(=O)CCNC(=O)c1ccc([N+](=O)[O-])cc1	i	i	0.7%	3.1%	18.1%
O=C(Nc1ccccc1)c1ccc(-c2ccc(Br)cc2)o1	i	i	-20.9%	15.8µM*	12.6µM*
Cc1cc(C(Br)(Br)Br)nc2ccccc12	nt	nt	1.6%	nt	nt
COc1ccc(C(O)c2nc(-c3ccc(F)cc3OC)cs2)cc1 (stereo not drawn)	?	i	0.0%	nt	22.4µM*
CCCc1ccc(OC(C)C(=O)Nc2sc3c(c2C(=O)OC)CCCCC3)cc1 (stereo not drawn)	i	i	nt	nt	17.1%
CN(C(=O)c1ccccc1)C(=O)c1ccccc1	i	i	-3.3%	nt	5.6%
O=C(CSc1ccc(Cl)cc1)N/N=C/c1ccc([N+](=O)[O-])o1	i	i	1.4%	23.3%	12.6µM*
Cc1ccc(NS(=O)(=O)c2ccc(-c3cnc(C4CC4)o3)cc2)c(C)c1	nt	?	?	-10.9%	28.2µM*
CCCNC(=O)c1csc(Nc2cccc3ccccc23)n1	i	i	-33.8%	5.1%	31.6µM*
